Source: PubChem BioAssay (NCI)
Values joined by “and” are separate entries in the source; they are usually repeats but may differ in a detail not shown here. Identical values can stand only once. Compounds without any hit were thinned out: in the full panel of roughly 79,000, 15% have a hit. A structure can be active in one record and inactive in another. Active and inactive are the calls of the source. No stated cut-off is given here; in the data, active means growth inhibition above about 70%; inactive means the rest.

Assays:
[1] = NCI Yeast Anticancer Drug Screen. Data for the rad52 strain (AID 147);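 further: 0% = growth of vehicle-treated control cultures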; settings: S. cerevisiae rad52 mutant growth inhibition, stronger effect = higher value
Outline: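 Read-out: growth inhibition versus vehicle-treated controls. Cells were a DNA repair-deficient yeast strain treated with compounds.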

[2] = NCI Yeast Anticancer Drug Screen. Data for the wt1 strain (AID 149);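 further: 0% = growth of vehicle-treated wt1 cultures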; settings: S. cerevisiae wt1 strain (SPY 50644) growth inhibition, stronger effect = higher value
Outline: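 Yeast wt1 strain exposed to compounds; growth inhibition measured relative to vehicle-treated controls.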

[3] = NCI Yeast Anticancer Drug Screen. Data for the rad50EPP+ strain (AID 151);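 further: 0% = growth of vehicle-treated control cultures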; settings: S. cerevisiae rad50 mutant strain, stronger effect = higher value
Outline: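 Growth inhibition read against vehicle controls in rad50EPP+ yeast, a strain altered in DNA damage repair, after compound exposure.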

[4] = NCI Yeast Anticancer Drug Screen. Data for the mgt1 strain (AID 153); settings: S. cerevisiae mgt1 mutant growth inhibition, stronger effect = higher value
Outline: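 mgt1 yeast grown with test compound; read-out is growth inhibition versus vehicle-treated cultures.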

[5] = NCI Yeast Anticancer Drug Screen. Data for the rad50 strain (AID 155);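 further: 0% = growth of vehicle-only cultures of the same strain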; settings: S. cerevisiae rad50 strain growth inhibition, stronger effect = higher value
Outline: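 Yeast carrying a defined DNA repair defect were exposed to test compounds, and growth was compared with vehicle-treated controls to give percent inhibition.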

[6] = NCI Yeast Anticancer Drug Screen. Data for the mec2-1 strain (AID 157); settings: S. cerevisiae mec2-1 strain, stronger effect = higher value
Outline: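 Yeast mec2-1 mutant treated with compound. Readout: growth inhibition vs vehicle controls.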

[7] = NCI Yeast Anticancer Drug Screen. Data for the rad14 strain (AID 159);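 further: 0% = growth of vehicle-treated control cultures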; settings: S. cerevisiae rad14 strain growth inhibition, stronger effect = higher value
Outline: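 Yeast cells carrying a defined DNA-repair defect were exposed to compounds, and growth inhibition was calculated relative to vehicle-treated control cultures.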

[8] = NCI Yeast Anticancer Drug Screen. Data for the sgs1 mgt1 strain (AID 161);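 further: 0% = growth of cultures given vehicle only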; settings: S. cerevisiae sgs1 mgt1 strain, stronger effect = higher value
Outline: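 Mutant yeast exposed to compound; growth scored against vehicle-only wells.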

[9] = NCI Yeast Anticancer Drug Screen. Data for the CLN2oe strain (AID 163);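 further: 0% = growth of vehicle-only control cultures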; settings: S. cerevisiae CLN2oe strain, stronger effect = higher value
Outline: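 Read-out: yeast growth inhibition, expressed relative to vehicle-only controls. The strain bears an engineered cell-cycle alteration.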

[10] = NCI Yeast Anticancer Drug Screen. Data for the cln2 rad14 strain (AID 165);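 further: 0% = growth equal to vehicle treated cultures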; settings: S. cerevisiae cln2 rad14 strain, stronger effect = higher value
Outline: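 cln2 rad14 yeast strain; compound exposure; growth inhibition read vs vehicle controls.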

[11] = NCI Yeast Anticancer Drug Screen. Data for the bub3 strain (AID 167); settings: S. cerevisiae bub3 mutant strain, stronger effect = higher value
Outline: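 Compounds were applied to a genetically altered yeast strain carrying a cell-cycle control defect. Growth inhibition was scored against vehicle-treated controls.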

[12] = NCI Yeast Anticancer Drug Screen. Data for the wt2 strain (AID 169);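 further: 0% = growth of vehicle-treated yeast cultures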; settings: S. cerevisiae wt2 strain growth inhibition, stronger effect = higher value
Outline: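 Read-out: growth inhibition versus vehicle-treated control cultures after compound exposure of the yeast strain.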

[13] = NCI Yeast Anticancer Drug Screen. Data for the mlh1 strain (AID 171);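 further: 0% = growth of vehicle-treated control cultures of the same strain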; settings: S. cerevisiae mlh1 strain growth inhibition, stronger effect = higher value
Outline: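 Read-out: growth inhibition versus vehicle controls. Strain: engineered yeast with a defined DNA repair or cell cycle defect, compound-treated.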

[14] = NCI Yeast Anticancer Drug Screen. Data for the sgs1 strain (AID 173);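 further: 0% = growth of vehicle-only control cultures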; settings: S. cerevisiae sgs1 mutant, stronger effect = higher value
Outline: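 Read-out: yeast growth inhibition relative to vehicle controls, following compound exposure of a strain with a defined DNA repair/cell cycle alteration.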

[15] = NCI Yeast Anticancer Drug Screen. Data for the mlh1 rad18 strain (AID 175); settings: S. cerevisiae mlh1 rad18 strain growth inhibition, stronger effect = higher value
Outline: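 Yeast w/ defined DNA-repair lesions; compound exposure; growth vs vehicle controls → % inhibition.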

[16] = NCI Yeast Anticancer Drug Screen. Data for the rad18 strain (AID 177); settings: S. cerevisiae rad18 mutant growth inhibition, stronger effect = higher value
Outline: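 Readout: growth inhibition vs vehicle controls. Cells: genetically altered yeast strain, DNA repair defect.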

[17] = at 5.0 µM (retest, dose inferred, filed as 0.5)
[18] = at 50.0 µM (retest, dose inferred, filed as 5.0)

Measured: growth inhibition

COc1ccc(C(=O)C(CN(C)C)CN(C)C)cc1
0.15% (inactive) and 75.1% (active): [11]; at 50.0 µM
inactive: [1]; at 1.2 µM -14% | [1]; at 3.7 µM 30% | [1]; at 11.0 µM 30% | [1]; at 33.0 µM 29% | [1]; at 100.0 µM 48% | [2]; at 1.2 µM -5% | [2]; at 3.7 µM -1% | [2]; at 11.0 µM -4% | [2]; at 33.0 µM 3% | [2]; at 100.0 µM 40% | [3]; at 1.2 µM 10% | [3]; at 3.7 µM 19% | [3]; at 11.0 µM 9% | [3]; at 33.0 µM 13% | [3]; at 100.0 µM 17% | [4]; at 1.2 µM -26% | [4]; at 3.7 µM -12% | [4]; at 11.0 µM -8% | [4]; at 33.0 µM 11% | [5]; at 1.2 µM 7% | [5]; at 3.7 µM -1% | [5]; [17] 26% and 8% | [5]; at 11.0 µM -2% | [5]; at 33.0 µM 11% | [5]; [18] 52% and 35% | [5]; at 50.0 µM 35.8% and 45.3% | [5]; at 100.0 µM 51% | [6]; at 1.2 µM -20% | [6]; at 3.7 µM -9% | [6]; [17] 14% and 1% | [6]; at 11.0 µM -4% | [6]; at 33.0 µM 9% | [6]; [18] 63% and 41% | [6]; at 100.0 µM 68% | [7]; at 1.2 µM -13% | [7]; at 3.7 µM -8% | [7]; at 11.0 µM -2% | [7]; at 33.0 µM 19% | [7]; at 100.0 µM 24% | [8]; [17] 34% and 14% | [8]; [18] 59% and 35% | [8]; at 50.0 µM 32.8% and 61.8% | [9]; at 1.2 µM 15% | [9]; at 3.7 µM 12% | [9]; at 11.0 µM 6% | [9]; at 33.0 µM 33% | [9]; at 100.0 µM 46% | [10]; [17] 11% and 20% | [10]; [18] 31% and 36% | [10]; at 50.0 µM 21.6% and 30.7% | [11]; at 1.2 µM -18% | [11]; at 3.7 µM -5% | [11]; [17] 21% and 19% | [11]; at 11.0 µM -2% | [11]; at 33.0 µM 11% | [11]; [18] 51% and 33% | [12]; at 1.2 µM 12% | [12]; at 3.7 µM 1% | [12]; at 11.0 µM 4% | [12]; at 33.0 µM 36% | [13]; at 1.2 µM -32% | [13]; at 3.7 µM -15% | [13]; at 11.0 µM -13% | [13]; at 33.0 µM 4% | [14]; at 1.2 µM -7% | [14]; at 3.7 µM 29% | [14]; at 11.0 µM 26% | [14]; at 33.0 µM 32% | [15]; [17] 57% and 12% | [15]; at 50.0 µM 8.1% and 64.3% | [16]; at 1.2 µM -3% | [16]; at 3.7 µM -8% | [16]; at 11.0 µM -23% | [16]; at 33.0 µM -3% | [16]; at 100.0 µM 66%
active: [4]; at 100.0 µM 77% | [6]; at 50.0 µM 74.2% and 75.8% | [11]; at 100.0 µM 74% | [12]; at 100.0 µM 79% | [13]; at 100.0 µM 74% | [14]; at 100.0 µM 78%
92% (active) and 27% (inactive): [15]; [18]

CC(C)/C(Cl)=N\OC(=O)Nc1ccc(F)cc1F
inactive: [1]; at 1.2 µM 1% | [1]; at 3.7 µM 7% | [1]; at 11.0 µM 15% | [1]; at 33.0 µM 28% | [2]; at 1.2 µM 2% | [2]; at 3.7 µM 1% | [2]; at 11.0 µM -2% | [2]; at 33.0 µM -1% | [2]; at 100.0 µM 6% | [3]; at 1.2 µM 7% | [3]; at 3.7 µM 13% | [3]; at 11.0 µM 25% | [3]; at 33.0 µM 54% | [4]; at 1.2 µM 3% | [4]; at 3.7 µM 1% | [4]; at 11.0 µM 4% | [4]; at 33.0 µM 13% | [5]; at 1.2 µM 2% | [5]; at 3.7 µM 8% | [5]; [17] 2% | [5]; at 11.0 µM 15% | [5]; at 33.0 µM 32% | [5]; at 50.0 µM 6.55% | [6]; at 1.2 µM 5% | [6]; at 3.7 µM 9% | [6]; [17] 4% | [6]; at 11.0 µM 13% | [6]; at 33.0 µM 28% | [7]; at 1.2 µM 0% | [7]; at 3.7 µM 3% | [7]; at 11.0 µM 9% | [7]; at 33.0 µM 17% | [7]; at 100.0 µM 37% | [8]; [17] -12% | [8]; [18] 69% | [9]; at 1.2 µM 7% | [9]; at 3.7 µM 11% | [9]; at 11.0 µM 12% | [9]; at 33.0 µM 12% | [9]; at 100.0 µM 24% | [10]; [17] -1% | [10]; [18] 38% | [10]; at 50.0 µM 44.8% | [11]; at 1.2 µM 23% | [11]; at 3.7 µM 38% | [11]; [17] 27% | [12]; at 1.2 µM 0% | [12]; at 3.7 µM 0% | [12]; at 11.0 µM 2% | [12]; at 33.0 µM 12% | [12]; at 100.0 µM 63% | [13]; at 1.2 µM 0% | [13]; at 3.7 µM 6% | [13]; at 11.0 µM 9% | [13]; at 33.0 µM 16% | [13]; at 100.0 µM 53% | [14]; at 1.2 µM -1% | [14]; at 3.7 µM 0% | [14]; at 11.0 µM 4% | [14]; at 33.0 µM 27% | [15]; [17] -29% | [15]; [18] 69% | [15]; at 50.0 µM 58% | [16]; at 1.2 µM -3% | [16]; at 3.7 µM -1% | [16]; at 11.0 µM 4% | [16]; at 33.0 µM 17%
active: [1]; at 100.0 µM 75% | [3]; at 100.0 µM 85% | [4]; at 100.0 µM 96% | [5]; [18] 78% | [5]; at 100.0 µM 80% | [6]; [18] 83% | [6]; at 50.0 µM 72.4% | [6]; at 100.0 µM 95% | [8]; at 50.0 µM 70.8% | [11]; at 11.0 µM 70% | [11]; at 33.0 µM 90% | [11]; [18] 97% | [11]; at 50.0 µM 82.1% | [11]; at 100.0 µM 98% | [14]; at 100.0 µM 83% | [16]; at 100.0 µM 79%

CCc1cc(O)c(Cl)c(C)c1Cl
active: [1]; at 100.0 µM 75% | [2]; at 100.0 µM 87% | [3]; at 100.0 µM 90% | [4]; at 33.0 µM 73% | [4]; at 100.0 µM 96% | [5]; [18] 77% | [5]; at 100.0 µM 97%
inactive: [1]; at 1.2 µM -5% | [1]; at 3.7 µM 6% | [1]; at 11.0 µM -8% | [1]; at 33.0 µM 14% | [2]; at 1.2 µM 7% | [2]; at 3.7 µM 21% | [2]; at 11.0 µM 14% | [2]; at 33.0 µM 20% | [3]; at 1.2 µM -12% | [3]; at 3.7 µM 0% | [3]; at 11.0 µM -13% | [3]; at 33.0 µM 40% | [4]; at 1.2 µM 14% | [4]; at 3.7 µM 3% | [4]; at 11.0 µM 28% | [5]; at 1.2 µM -29% | [5]; at 3.7 µM -19% | [5]; [17] 42% | [5]; at 11.0 µM -31% | [5]; at 33.0 µM 43% | [5]; at 50.0 µM 29.6% | [6]; at 1.2 µM -8% | [6]; at 3.7 µM -5%
